Test results reported in PubChem BioAssay AID1159580 (chemical genetic matrix, 2015).
Several values for one entry are separate records, joined by “and”; a condition that tells them apart may be missing. Identical values can stand only once. In all, about 5,500 compounds went through this assay and about 2,000 (36%) were called active. Inconclusive results (about 18%) are left out. No stated cut-off is given here; in the data, active means normalized growth mostly below about 0.91 (no sharp cut-off); inconclusive means no clear call, values can overlap the other calls; inactive means mostly above about 0.92. Some of the results follow.

Test: chemical genetic growth profiling, strain panel (AID 1159580);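 further: tested at 20 µM; growth read once vehicle control cultures reached saturation at 30 °C; 1 = growth at the plate median or of vehicle wells; lower values mean less growth of the strain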
Conditions: S. cerevisiae deletion strains, growth OD

Measured: normalized growth

CC1=NCCc2c1[nH]c1cc(O)ccc21
inactive: locus YAL013W, strain DEP1, hits give low values 0.99 | locus YAL021C, strain ccr4, hits give low values 0.923 | locus YAL026C, strain drs2, hits give low values 0.987 | locus YAL030W, strain snc1, hits give low values 0.984 | locus YBL061C, strain skt5, hits give low values 0.995 | locus YBR009C, strain hhf1, hits give low values 0.97 | locus YBR021W, strain FUR4, hits give low values 0.989 | locus YBR023C, strain chs3, hits give low values 0.994 | locus YBR171W, strain sec66, hits give low values 0.993 | locus YBR229C, strain ROT2, hits give low values 0.955 | locus YBR231C, strain swc5, hits give low values 1.02 | locus YBR279W, strain paf1, hits give low values 0.995 | locus YCL011C, strain gbp2, hits give low values 0.963 | locus YCL016C, strain dcc1, hits give low values 0.967 | locus YCL029C, strain bik1, hits give low values 0.994 | locus YCL069W, strain vba3, hits give low values 0.976 | locus YCR088W, strain abp1, hits give low values 0.99 | locus YDL005C, strain med2, hits give low values 0.995 | locus YDL035C, strain GPR1, hits give low values 0.992 | locus YDL040C, strain nat1, hits give low values 0.993 | locus YDL074C, strain BRE1, hits give low values 0.997 | locus YDL101C, strain DUN1, hits give low values 0.978 | locus YDL134C, strain PPH21, hits give low values 0.988 | locus YDL185W, strain tfp1, hits give low values 0.993 | locus YDL192W, strain arf1, hits give low values 0.992 | locus YDR001C, strain nth1, hits give low values 0.971 | locus YDR069C, strain doa4, hits give low values 0.986 | locus YDR101C, strain arx1, hits give low values 0.997 | locus YDR137W, strain rgp1, hits give low values 0.98 | locus YDR150W, strain NUM1, hits give low values 0.972 | locus YDR159W, strain sac3, hits give low values 1.02 | locus YDR162C, strain NBP2, hits give low values 0.99 | locus YDR195W, strain ref2 0.953 | locus YDR297W, strain sur2, hits give low values 0.996 | locus YDR318W, strain mcm21, hits give low values 0.994 | locus YDR334W, strain swr1, hits give low values 0.97 | locus YDR335W, strain msn5, hits give low values 0.986 | locus YDR388W, hits give low values 1 | locus YDR392W, strain spt3, hits give low values 0.93 | locus YDR502C, strain sam2, hits give low values 0.984 | locus YEL003W, strain gim4, hits give low values 0.994 | locus YEL037C, strain rad23, hits give low values 0.978 | locus YEL061C, strain CIN8 (second series), hits give low values 0.985 | locus YEL061C, strain CIN8, hits give low values 0.988 | locus YER015W, strain faa2, hits give low values 0.975 | locus YER016W, strain bim1, hits give low values 0.993 | locus YER110C, hits give low values 0.974 | locus YER111C, strain swi4, hits give low values 0.995 | locus YER155C, strain BEM2 (second series), hits give low values 1.03 | locus YER155C, strain BEM2, hits give low values 1.01 | locus YER167W, strain BCK2, hits give low values 1 | locus YFR010W, strain ubp6, hits give low values 0.983 | locus YGL078C, strain dbp3, hits give low values 0.991 | locus YGL086W, strain mad1, hits give low values 0.987 | locus YGL167C, strain pmr1, hits give low values 0.976 | locus YGL173C, strain kem1, hits give low values 0.991 | locus YGL227W, strain vid30, hits give low values 0.99 | locus YGL240W, strain doc1, hits give low values 1 | locus YGL248W, strain PDE1, hits give low values 0.99 | locus YGL253W, strain hxk2, hits give low values 0.985 | locus YGR078C, strain PAC10, hits give low values 1.01 | locus YGR135W, strain pre9, hits give low values 0.992 | locus YGR229C, strain SMI1, hits give low values 1.01 | locus YGR252W, strain gcn5, hits give low values 0.932 | locus YHR013C, strain ard1, hits give low values 0.95 | locus YHR027C, strain rpn1, hits give low values 0.966 | locus YHR030C, strain SLT2, hits give low values 0.995 and 1.01 | locus YHR079C, strain IRE1 (second series), hits give low values 0.995 | locus YHR079C, strain IRE1, hits give low values 1.01 | locus YHR094C, strain hxt1, hits give low values 0.99 | locus YHR129C, strain ARP1, hits give low values 1 | locus YHR142W, strain chs7, hits give low values 0.968 | locus YHR200W, strain rpn10, hits give low values 0.991 | locus YIL066C, strain RNR3, hits give low values 0.975 | locus YIL073C, strain SPO22, hits give low values 0.992 | locus YIL125W, strain kgd1, hits give low values 0.988 | locus YIR030C, strain dcg1, hits give low values 0.985 | locus YJL092W, strain hpr5, hits give low values 0.965 | locus YJL095W, strain BCK1 (second series), hits give low values 0.983 | locus YJL095W, strain BCK1, hits give low values 1.05 and 1.01 | locus YJL115W, strain asf1, hits give low values 0.956 | locus YJL129C, strain trk1, hits give low values 1.01 | locus YJL134W, strain LCB3, hits give low values 0.986 | locus YJL154C, strain vps35, hits give low values 0.977 | locus YJL164C, strain tpk1, hits give low values 0.95 | locus YJL166W, strain qcr8, hits give low values 1.01 | locus YJL168C, strain set2, hits give low values 0.999 | locus YJL187C, strain SWE1 (second series), hits give low values 0.991 | locus YJL187C, strain SWE1, hits give low values 0.989 | locus YJR043C, strain POL32, hits give low values 1.01 | locus YJR066W, strain TOR1, hits give low values 0.934
